Experimental findings from ChEMBL document CHEMBL5308504, “Tm Shift (DSF) assay results for EUbOPEN Chemogenomics Library” (2023) are described below.

Where “and” joins values, the source holds several entries; their conditions need not be identical. Identical values can stand only once.

Common to all, as to conditions: Compound concentration 20.0 uM, Protein concentration 2.0 uM, Result type QC Liability
Test [1] concerns the target Tyrosine-protein kinase ABL1 (Homo sapiens) (UniProt P00519).
For test [2], the target named is Cyclin-dependent kinase 2 (Homo sapiens) (UniProt P24941).
In test [3] the target is Casein kinase I isoform delta (Homo sapiens) (UniProt P48730).
The target of test [4] is Glycogen synthase kinase-3 beta (Homo sapiens) (UniProt P49841).
The target in test [5] is Mitogen-activated protein kinase 1 (Homo sapiens) (UniProt P28482).
The target of test [6] is T1, Aurora kinase A (Homo sapiens) (UniProt O14965).
T1 sequence (whole entry): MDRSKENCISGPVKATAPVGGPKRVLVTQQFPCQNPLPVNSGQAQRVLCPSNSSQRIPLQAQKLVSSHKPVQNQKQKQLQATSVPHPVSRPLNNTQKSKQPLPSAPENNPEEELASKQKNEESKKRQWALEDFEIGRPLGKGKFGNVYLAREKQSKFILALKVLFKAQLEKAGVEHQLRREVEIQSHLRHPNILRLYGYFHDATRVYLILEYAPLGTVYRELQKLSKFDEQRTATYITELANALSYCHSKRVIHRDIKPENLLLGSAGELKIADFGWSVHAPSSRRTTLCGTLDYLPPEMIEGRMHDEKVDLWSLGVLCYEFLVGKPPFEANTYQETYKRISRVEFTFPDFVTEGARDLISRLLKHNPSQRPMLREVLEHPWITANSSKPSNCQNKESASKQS

Chain of Casein kinase I isoform delta (Homo sapiens) (P48730 whole entry, looked up, canonical isoform): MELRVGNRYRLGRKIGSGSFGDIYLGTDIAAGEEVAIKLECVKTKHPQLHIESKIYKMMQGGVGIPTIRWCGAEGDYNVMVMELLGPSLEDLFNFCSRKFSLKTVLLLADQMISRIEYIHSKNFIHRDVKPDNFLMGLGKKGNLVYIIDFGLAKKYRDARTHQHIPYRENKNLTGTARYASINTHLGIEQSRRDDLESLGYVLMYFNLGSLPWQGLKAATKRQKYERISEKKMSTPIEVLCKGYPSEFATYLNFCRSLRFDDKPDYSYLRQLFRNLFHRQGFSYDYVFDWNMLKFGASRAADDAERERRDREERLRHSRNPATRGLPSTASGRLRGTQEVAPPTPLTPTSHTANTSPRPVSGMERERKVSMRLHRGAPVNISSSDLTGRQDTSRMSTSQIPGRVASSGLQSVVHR
Chain of Mitogen-activated protein kinase 1 (Homo sapiens) (P28482 whole entry): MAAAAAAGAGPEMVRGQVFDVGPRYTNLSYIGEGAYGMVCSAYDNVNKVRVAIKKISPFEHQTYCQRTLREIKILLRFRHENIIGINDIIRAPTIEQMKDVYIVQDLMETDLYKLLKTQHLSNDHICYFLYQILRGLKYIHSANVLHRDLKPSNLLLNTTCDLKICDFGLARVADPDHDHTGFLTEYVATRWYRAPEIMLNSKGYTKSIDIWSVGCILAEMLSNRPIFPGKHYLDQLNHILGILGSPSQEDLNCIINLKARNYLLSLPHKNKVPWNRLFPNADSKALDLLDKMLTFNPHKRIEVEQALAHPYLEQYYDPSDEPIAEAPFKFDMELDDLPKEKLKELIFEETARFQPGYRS
Chain of Glycogen synthase kinase-3 beta (Homo sapiens) (P49841 whole entry, looked up): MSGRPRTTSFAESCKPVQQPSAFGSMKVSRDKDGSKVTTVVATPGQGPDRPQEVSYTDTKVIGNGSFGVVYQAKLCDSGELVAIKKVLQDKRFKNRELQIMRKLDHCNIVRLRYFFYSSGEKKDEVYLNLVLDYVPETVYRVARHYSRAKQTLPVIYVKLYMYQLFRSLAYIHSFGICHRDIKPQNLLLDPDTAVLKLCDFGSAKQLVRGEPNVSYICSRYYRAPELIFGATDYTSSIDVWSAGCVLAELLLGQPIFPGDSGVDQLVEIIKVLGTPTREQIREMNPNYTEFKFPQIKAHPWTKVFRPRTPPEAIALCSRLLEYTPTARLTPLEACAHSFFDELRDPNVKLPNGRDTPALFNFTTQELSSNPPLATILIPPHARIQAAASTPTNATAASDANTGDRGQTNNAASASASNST
Chain of Tyrosine-protein kinase ABL1 (Homo sapiens) (P00519 whole entry): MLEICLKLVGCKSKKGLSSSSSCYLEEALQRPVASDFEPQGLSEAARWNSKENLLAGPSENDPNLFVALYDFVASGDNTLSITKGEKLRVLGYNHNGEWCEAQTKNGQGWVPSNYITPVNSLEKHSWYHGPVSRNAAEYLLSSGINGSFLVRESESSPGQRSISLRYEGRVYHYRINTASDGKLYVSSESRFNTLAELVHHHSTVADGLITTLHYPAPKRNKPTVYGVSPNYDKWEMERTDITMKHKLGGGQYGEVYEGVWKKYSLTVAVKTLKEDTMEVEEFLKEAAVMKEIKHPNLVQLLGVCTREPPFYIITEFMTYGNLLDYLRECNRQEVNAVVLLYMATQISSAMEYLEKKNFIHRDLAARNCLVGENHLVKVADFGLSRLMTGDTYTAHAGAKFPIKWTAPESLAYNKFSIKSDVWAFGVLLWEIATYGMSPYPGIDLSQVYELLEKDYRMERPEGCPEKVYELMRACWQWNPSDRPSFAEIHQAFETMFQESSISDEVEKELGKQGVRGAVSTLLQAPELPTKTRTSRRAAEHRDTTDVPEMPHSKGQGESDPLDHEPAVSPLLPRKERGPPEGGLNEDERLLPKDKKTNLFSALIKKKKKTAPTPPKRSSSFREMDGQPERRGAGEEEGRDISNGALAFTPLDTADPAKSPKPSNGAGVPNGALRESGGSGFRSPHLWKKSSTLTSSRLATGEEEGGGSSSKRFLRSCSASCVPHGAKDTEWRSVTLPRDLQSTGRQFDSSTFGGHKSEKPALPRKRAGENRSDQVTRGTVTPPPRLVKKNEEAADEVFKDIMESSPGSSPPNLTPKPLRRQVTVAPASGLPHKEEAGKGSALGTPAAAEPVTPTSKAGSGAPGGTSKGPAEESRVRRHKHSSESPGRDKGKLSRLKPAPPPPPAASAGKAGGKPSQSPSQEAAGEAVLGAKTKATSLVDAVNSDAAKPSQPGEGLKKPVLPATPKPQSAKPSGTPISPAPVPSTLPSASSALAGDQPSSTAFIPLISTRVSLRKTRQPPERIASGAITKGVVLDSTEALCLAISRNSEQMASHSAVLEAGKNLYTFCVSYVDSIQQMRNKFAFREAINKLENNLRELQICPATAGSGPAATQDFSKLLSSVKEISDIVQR

As usually defined, the ΔTm is the shift of the melting midpoint relative to a reference. In the case of `CC[C@H](CO)Nc1nc(Nc2cccc(-c3ccccn3)c2)c2ncn(C(C)C)c2n1`, the ΔTm was 7.62 °C in test [1]; 4.37 °C in test [2]; 4.48 °C in test [3]; 1.93 °C in test [4]; 2.21 °C in test [5]; 4.01 °C in test [6].
In the case of `CCCCc1oc2ccccc2c1C(=O)c1cc(I)c(OCCN(CC)CC)c(I)c1`, the ΔTm was 0.12 °C in test [1]; 0.14 °C in test [2]; 0.32 °C in test [3]; -0.84 °C in test [4]; 0.02 °C in test [5]; -1.66 °C in test [6].
`Cc1cc(-c2cc3ncccc3c(OC[C@H]3CCCNC3)n2)ccc1N(C)C`: the ΔTm in test [1] amounted to 5.72 °C; in test [2], 0.38 °C; in test [3], 2.65 °C; in test [4], 1.68 °C; in test [5], 0.09 °C; in test [6], 7.37 °C.
Take `CCC(F)(F)c1cc(N2CCC(S(C)(=O)=O)CC2)nc2sc(C(N)=O)c(N)c12`: the ΔTm in test [1] is 0.45 °C and 1.08 °C and 2.55 °C; in test [2], 0.38 °C and 0.74 °C and 0.49 °C; in test [3], 1.03 °C and 1.35 °C and 2.12 °C; in test [4] it was 0.35 °C and -0.21 °C and 1.09 °C; in test [5], 0.45 °C and 0.46 °C and 0.62 °C; in test [6], 0.98 °C and 0.42 °C and 1.33 °C.
`O=C(Cc1ccccc1)Nc1nnc(N2C[C@H]3C[C@@H]2CN3c2cccnn2)s1`: the ΔTm in test [1] was 0.09 °C; in test [2], 0.52 °C; in test [3], -0.12 °C; in test [4] it was -0.33 °C; in test [5], 0.33 °C; in test [6], -0.14 °C.
Consider `CC(C)N1CCN(Cc2cnc(-c3cc(-c4cccc5[nH]ccc45)cc4[nH]ncc34)o2)CC1`, for which the ΔTm in test [1] amounted to 2.44 °C; in test [2], 0.6 °C; in test [3], 1.32 °C; in test [4] it was 3.63 °C; in test [5] it was 0.24 °C; in test [6] it was 4.96 °C.
For the compound `CN[C@@H](C)C(=O)N[C@H](C(=O)N1CCC[C@H]1c1nc(C(=O)c2ccc(F)cc2)cs1)C1CCCCC1`, the ΔTm is 0.09 °C in test [1]; 0.27 °C in test [2]; 0.62 °C in test [3]; -1.01 °C in test [4]; 0.23 °C in test [5]; -1.15 °C in test [6].
On to `Cn1cc(-c2cnc3ccc4ccc(CS(=O)(=O)NCc5ccccn5)cc4c(=O)c3c2)cn1`, for which the ΔTm was 4.08 °C in test [1]; 0.66 °C in test [2]; 0.15 °C in test [3]; 1.66 °C in test [4]; -0.33 °C in test [5]; 5.91 °C in test [6].
For the compound `CN1CCN(c2ccc(Nc3ncc4cc5n(c4n3)C3(CCCCC3)CNC5=O)nc2)CC1`, the ΔTm was 0.17 °C in test [1]; 0 °C in test [2]; -0.03 °C in test [3]; 0.02 °C in test [4]; 0.18 °C in test [5]; 0.38 °C in test [6].
Regarding `COC(=O)c1sccc1S(=O)(=O)Nc1ccc(Nc2ccccc2)cc1OC`, the ΔTm is 0.48 °C in test [1]; 0.72 °C in test [2]; 0.45 °C in test [3]; -0.37 °C in test [4]; -2.78 °C in test [5]; -2.34 °C in test [6].
Regarding `Cc1cc(C)nc(Nc2ncc(C(=O)NCCc3c(C)[nH]c4ccccc34)cn2)c1`, the ΔTm in test [1] was -0.23 °C; in test [2], 0.75 °C; in test [3], -0.55 °C; in test [4], -2.26 °C; in test [5], -0.02 °C; in test [6], 0.27 °C.
As for `COc1cc(-c2nn([C@H]3CC[C@H](N4CCN(C(C)=O)CC4)CC3)c3ncnc(N)c23)ccc1NC(=O)c1cc2ccccc2n1C`, the ΔTm in test [1] is 14.2 °C; in test [2], 1.13 °C; in test [3], 21 °C; in test [4] it was 0 °C; in test [5] it was 3.54 °C; in test [6], 8.28 °C.
`O[C@]1(C(F)(F)F)CCCC[C@H]1Nc1ccc(F)cc1`: the ΔTm in test [1] is 0.25 °C; in test [2], 1.15 °C; in test [3], 0.07 °C; in test [4] it was -0.77 °C; in test [5], 0.26 °C; in test [6] it was 0.42 °C.
In the case of `Cc1nc2ccc(Oc3ccc(F)cc3)cc2c(=O)n1C[C@H]1CCCN(C(C)C)C1`, the ΔTm was 0.92 °C in test [1]; 0.32 °C in test [2]; 0.35 °C in test [3]; -0.38 °C in test [4]; 0.41 °C in test [5]; 0.12 °C in test [6].
Consider `CNC(=O)COc1cc2cc(Nc3nc(N4C[C@H](C)C[C@H](C)C4)ncc3Cl)ccc2n(C)c1=O`, for which the ΔTm in test [1] was -0.28 °C; in test [2] it was 0.46 °C; in test [3], 0.11 °C; in test [4], -0.11 °C; in test [5], 0.15 °C; in test [6], 0.07 °C.
`CC(C)S(=O)(=O)c1ccccc1Nc1nc(N[C@@H]2CCCN(CCCCCCCNC(=O)COc3cccc4c3C(=O)N(C3CCC(=O)N(C)C3=O)C4=O)C2)ncc1Cl` (stereo partly specified): the ΔTm in test [1] was determined as 1.22 °C; in test [2], 1.08 °C; in test [3], 1.07 °C; in test [4], 8.52 °C; in test [5], 0.83 °C; in test [6], 7.69 °C.
As for `COCCOCn1c(S(C)(=O)=O)nc2c1c(=O)n(C)c(=O)n2C`, the ΔTm in test [1] is 0.21 °C; in test [2], 0.39 °C; in test [3], -0.13 °C; in test [4], -0.24 °C; in test [5], -0.83 °C; in test [6] it was 0.11 °C.
As for `CCc1ccccc1C(=O)Nc1n[nH]c2c(C)c(F)c(C3C(C#N)=C(C)N(C)C(C)=C3C#N)cc12`, the ΔTm came out at 0.41 °C in test [1]; 1.35 °C in test [2]; 0.67 °C in test [3]; 8.17 °C in test [4]; 0.38 °C in test [5]; 5.56 °C in test [6].
Consider `C[C@H]1CN(C2COC2)CCN1c1ccc(Nc2cc(-c3ccnc(N4CCn5c(cc6c5CC(C)(C)C6)C4=O)c3CO)cn(C)c2=O)nc1`, for which the ΔTm in test [1] was 3.14 °C; in test [2] it was -0.09 °C; in test [3], 0.48 °C; in test [4] it was -0.54 °C; in test [5] it was -0.67 °C; in test [6], 1.75 °C.
As for `Cc1cn(CCN2CCN(c3ccccc3-c3cc(C#N)cc(C(=O)NCCCN4CCCC4)c3)CC2)c2ccccc12`, the ΔTm was 0.13 °C in test [1]; 0.91 °C in test [2]; -2.16 °C in test [3]; -0.98 °C in test [4]; 0.52 °C in test [5]; -0.16 °C in test [6].
With `N[C@@H](CC(=O)O)Cn1nnc(-c2ccc(Oc3ncc(Cl)cc3F)cc2)n1`, the ΔTm was 0.91 °C in test [1]; 0.66 °C in test [2]; -0.24 °C in test [3]; 0.34 °C in test [4]; 0.49 °C in test [5]; -0.25 °C in test [6].
As to `O=C(Nc1ccc(Cl)c(-c2ccccn2)c1)c1cccc(COc2ccc(Br)cc2CNCCO)c1`, the ΔTm in test [1] was 0.35 °C; in test [2] it was -0.21 °C; in test [3] it was 0.55 °C; in test [4], -0.89 °C; in test [5], -0.69 °C; in test [6], -0.51 °C.
In the case of `Cc1cc(S(=O)(=O)N2CC(C)(C)c3cc(-c4ccc(C(F)(F)F)cc4)ccc32)ccc1OCC(=O)O`, the ΔTm in test [1] was 0 °C; in test [2] it was -2.88 °C; in test [3] it was -0.16 °C; in test [4] it was -5.32 °C; in test [5] it was -9.76 °C; in test [6], -1.56 °C.
With `CC(C)(C)OC(=O)CN(Cc1ccc(Cl)cc1)Cc1ccc([N+](=O)[O-])s1`, the ΔTm was 0.48 °C in test [1]; 0.83 °C in test [2]; 0.3 °C in test [3]; -0.54 °C in test [4]; 0.12 °C in test [5]; -1.37 °C in test [6].
As to `CC1CNCCc2c1nc1ccnn1c2N1CC(C(=O)N2CCC(C)(C)C2)C1` (stereo unspecified), the shift in melting temperature (ΔTm) in test [1] is 0.04 °C; in test [2], 0.37 °C; in test [3], 0.46 °C; in test [4], -0.58 °C; in test [5] it was 0.2 °C; in test [6] it was -0.21 °C.
For the compound `Cc1cnc(-c2cnc(NCCNc3ccc(C#N)cn3)nc2-c2ccc(Cl)cc2Cl)[nH]1`, the ΔTm in test [1] was 0.86 °C; in test [2], 1.98 °C; in test [3], 1.3 °C; in test [4] it was 14.6 °C; in test [5], 1.17 °C; in test [6], 2.09 °C.
